Most compounds without a hit are left out; they make up all but 1.9% or so of the library.
FAK inh – inhibitors of human focal adhesion kinase; Q05397; biochemical FAK kinase activity assay; AID 727; inhibition, %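 (tested at 7 µM)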; actives 0.84% (n = 97,000); in the data active means inhibition above about 19%;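 further: 0% = DMSO and 100% = reference compound high control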
Target sequence (Q05397 whole entry, looked up): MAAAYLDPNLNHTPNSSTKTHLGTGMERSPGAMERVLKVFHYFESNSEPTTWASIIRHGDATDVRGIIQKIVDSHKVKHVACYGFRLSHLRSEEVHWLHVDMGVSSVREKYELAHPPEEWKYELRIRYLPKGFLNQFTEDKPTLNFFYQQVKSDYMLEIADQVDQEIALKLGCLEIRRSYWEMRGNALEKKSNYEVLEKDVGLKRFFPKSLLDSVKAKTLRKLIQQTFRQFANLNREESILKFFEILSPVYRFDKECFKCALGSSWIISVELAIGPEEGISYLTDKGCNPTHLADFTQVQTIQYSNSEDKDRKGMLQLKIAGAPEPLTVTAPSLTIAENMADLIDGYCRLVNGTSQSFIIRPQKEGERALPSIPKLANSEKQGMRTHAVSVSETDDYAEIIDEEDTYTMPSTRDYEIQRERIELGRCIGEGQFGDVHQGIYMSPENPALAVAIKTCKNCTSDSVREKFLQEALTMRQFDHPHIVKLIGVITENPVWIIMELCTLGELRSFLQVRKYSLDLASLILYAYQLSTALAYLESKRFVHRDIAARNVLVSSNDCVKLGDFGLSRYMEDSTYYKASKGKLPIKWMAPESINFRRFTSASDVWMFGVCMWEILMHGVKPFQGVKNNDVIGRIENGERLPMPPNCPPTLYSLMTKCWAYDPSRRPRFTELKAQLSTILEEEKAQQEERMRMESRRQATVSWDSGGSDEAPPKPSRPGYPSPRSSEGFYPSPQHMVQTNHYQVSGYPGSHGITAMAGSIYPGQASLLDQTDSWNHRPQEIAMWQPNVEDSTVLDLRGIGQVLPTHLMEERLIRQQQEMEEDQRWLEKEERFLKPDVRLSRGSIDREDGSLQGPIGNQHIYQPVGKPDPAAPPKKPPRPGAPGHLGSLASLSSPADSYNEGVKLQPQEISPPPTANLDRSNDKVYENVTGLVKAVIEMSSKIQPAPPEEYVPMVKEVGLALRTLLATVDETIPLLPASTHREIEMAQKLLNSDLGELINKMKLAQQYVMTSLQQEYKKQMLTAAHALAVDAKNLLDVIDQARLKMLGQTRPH
S1P2 ag – agonists of human S1P2 receptor; O95136; S1P2-expressing cell line, agonist reporter read-out; activation, % at 4.5 µM; actives 0.46% (n = 97,000); AID 729; in the data active means activation above about 16%;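 further: 0% = vehicle low control and 100% = maximal reference agonist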
S1P2 blocker – S1P2 (human) receptor antagonism; actives 0.21% (n = 97,000); inhibition, % at 5 µM; cell-based S1P2 antagonist assay, inhibition at 5 uM; O95136; AID 736; in the data active means inhibition above about 45%;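 further: CRE beta-lactamase reporter cells expressing human S1P2 stimulated with S1P; 0% = agonist at EC80 alone and 100% = agonist plus reference antagonist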
GALR2 blocker – antagonists of human galanin receptor 2 (GALR2); O43603; GALR2-expressing cells, antagonist mode; inhibition, % at 4 µM; actives 0.39% (n = 140,000); AID 828; in the data active means inhibition above about 27%;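 further: cells stimulated with galanin 1-16 at roughly its EC80; 0% = agonist challenge control and 100% = basal control without agonist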
SDO1 yeast rescue – restores growth of sdo1-depleted yeast; z-score at 10 µM; actives 0.21% (n = 140,000); S. cerevisiae sdo1-depleted JHY4D growth rescue, OD600 30 h; stronger effect = higher value; pdr5 snq2 efflux-pump mutant strain;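 active means z-score above 3 at both the 24 hr and the 30 hr optical density reads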;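 further: z-score against mean and SD of all compound wells on the same plate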
GALR2 ag – agonists of human galanin receptor 2 (GALR2); O43603; GALR2-expressing cells, agonist activation read-out; activation, % (concentration not given with the values); actives 0.48% (n = 140,000); AID 803; in the data active means activation above about 5%, passing the limit was not always enough;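 further: 0% = vehicle buffer wells and 100% = reference agonist at full effect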
* marks the source's active call; other numbers are inactive results; nt = not tested or not shown; [ ] = another dose, or the depositor's remark.

SMILES	FAK inh	S1P2 ag	S1P2 blocker	GALR2 blocker	SDO1 yeast rescue	GALR2 ag
CCCCCCCNC(=O)C1CC(=O)N(C)C(=Nc2ccc(OC)cc2)S1 (stereo not given)	nt	nt	nt	-6.1	-1.55	-0.3
CCCCOC(=O)c1ccc(-c2ccc(/C=N/NC(=S)NCC)o2)cc1	-0.3	23.5*	-37.5	-1.4	-0.2	6.0
Cc1ccccc1OCCCC(=O)Nc1nccs1	4.5	1.8	-28.6	-20.6	-0.34	-0.9
CC(/C=N/NC(=O)c1cc(-c2cccs2)[nH]n1)=C\c1ccccc1	nt	nt	nt	-6.0	-1.31	1.0
O=C(CCc1ccccc1)NNC(=S)NC(=O)c1ccc(Cl)cc1	-0.7	-6.7	3.2	-0.2	-1	-2.2
CN(C)c1ccc(/C=[N+](\[O-])C2SC(=S)N(C)C2(C)C)cc1 (stereo not given)	-0.1	-1.6	-4.0	-3.6	-0.28	-0.5
CCc1nc2ccccc2c(C(=O)OCC(=O)Nc2ccc(S(=O)(=O)N3CCOCC3)cc2)c1C	nt	nt	nt	2.5	-0.32	1.0
CCCn1c(NCc2c[nH]c3ccccc23)nc2ccccc21	1.6	21.5*	-30.6	2.0	1.14	-0.7
CCc1ccc(C2=NN(c3ccc(S(N)(=O)=O)cc3)C(c3ccc(F)cc3)C2)cc1 (stereo not given)	-0.5	17.1*	-3.7	-17.7	-2.45	39.5*
CCOC(=O)CNC(=O)c1cccnc1	0.6	-1.7	11.8	0.2	1.36	-2.3
COc1ccc(Cl)c(Cn2c(NCc3ccco3)nc3c2c(=O)n(C)c(=O)n3C)c1	0.5	2.7	23.5	-1.9	-1	-2.9
Cc1cc(C)n2nc(SCc3cc(=O)oc4ccc5ccccc5c34)nc2n1	3.1	4.2	-7.0	-7.5	-0.68	0.3
N#C/C(=C\c1cn(CCOc2ccccc2)c2ccccc12)C(=O)NCc1cccs1	nt	nt	nt	2.7	-1.45	-1.3
Nc1ccc(-c2nc3ccc(-c4nc5ccccc5o4)cc3[nH]2)cc1	3.8	1.2	-14.9	8.4	-1.91	6.4*
COCCn1c(SCC(=O)Nc2nc3ccccc3s2)nnc1-c1ccoc1C	1.6	16.2*	-19.0	5.7	-0.18	-1.5
COc1ccc(Cn2c(-c3ccco3)nc3oc4cc(OC)ccc4c(=O)c3c2=O)cc1	3.7	78.6*	12.6	-4.7	-1	1.6
COc1ccc(N=CC2=C(Nc3ccc(OC)cc3)c3c(C)nn(-c4ccccn4)c3CC2)cc1	20.3*	2.6	-9.4	2.6	nt	-1.9
CC(C)CNC(=O)c1coc(=O)c(Br)c1	-0.6	-2.9	13.9	2.9	0.58	0.7
COc1ccc(OC)c(NC(=O)CSc2nc3c(c(=O)n(C)c(=O)n3C)n2C)c1	3.5	17.5*	-42.0	6.7	1.83	0.2
N#Cc1ccc(-c2cccnc2)nc1SCC(=O)Nc1sc2c(c1C#N)CCC2	nt	nt	nt	8.5	-0.57	6.9*
CCN(CC)CCCN1C(=O)c2oc3ccccc3c(=O)c2C1c1cccs1 (stereo not given)	3.8	2.1	-7.8	-16.9	1.4	0.9
NC1=NC(=O)/C(=C/c2cn(Cc3ccccc3)c3ccccc23)S1	nt	nt	nt	3.4	-0.82	5.3*
COc1ccccc1CN1C(=O)C2CC=CCC2C1=O (stereo not given)	-2.5	-6.6	17.8	-3.9	-0.01	-2.3
COC(=O)c1ccc(C)c(-n2c(C)cc(C=O)c2C)c1	nt	nt	nt	-10.6	0.69	-0.9
Cc1ccc(/C=C/C(=O)Nc2sc3c(c2C#N)CCCC3)o1	nt	nt	nt	1.5	1.21	5.7*
SMILES	FAK inh	S1P2 ag	S1P2 blocker	GALR2 blocker	SDO1 yeast rescue	GALR2 ag
N#Cc1c(N)nc2c(c1-c1ccc3c(c1)OCO3)CCc1ccccc1-2	nt	nt	nt	-9.8	-1.15	4.9*
O=S1(=O)C=C(Sc2nnc(-c3ccccc3)o2)c2ccccc21	nt	nt	nt	87.7*	-2.1	-3.0
CSc1nc(SCC(=O)NCc2ccco2)c2c3c(sc2n1)CN(C)CC3	21.6*	-4.5	6.0	8.8	-0.17[11.1 µM]	-2.0
O=c1ccn(-c2cccc(C(F)(F)F)c2)nc1-c1ccn(-c2ccccc2)n1	7.1	25.2*	-26.9	2.5	-0.68	-1.0
COc1cc(-c2nc(S(=O)(=O)c3ccc(C)cc3)c(N3CCOCC3)o2)cc(OC)c1OC	-5.7	18.0*	-55.1	-4.1	0.15	-0.9
CC(C)Cn1c(N)c(C(=O)COC(=O)CC23CC4CC(CC(C4)C2)C3)c(=O)n(C)c1=O	-0.4	-2.3	59.4*	24.9	-0.87	-2.0
CCCCCCN1CC(O)=C(c2nc3ccccc3[nH]2)C1=N	nt	nt	nt	26.0	-1.54	7.2*
O=C(CN(Cc1ccco1)C(=O)c1ccccc1)Nc1ccc(Cl)c(Cl)c1	-1.4	-7.2	0.9	-3.8	-1.55	-2.0
O=C(NCc1cccnc1)/C(=C/c1ccc(-c2ccc(Cl)cc2)o1)S(=O)(=O)c1ccccc1	2.5	-4.7	54.3*	24.1	-2.47	0.6
CC(=O)Nc1ccc(S(=O)(=O)Nc2nc3ccccc3nc2Nc2ccc(S(N)(=O)=O)cc2)cc1	nt	nt	nt	2.3	0.81	-0.1
O=C(CCC(=O)OCC(=O)c1ccc(Cl)cc1)NC1CCCCC1	-2.6	-3.0	10.5	0.3	-0.12	-1.6
CCc1nc2ccccc2c(C(=O)OCC(=O)Nc2cccc(S(=O)(=O)N3CCOCC3)c2)c1C	9.8	17.8*	15.2	13.3	0.3	0.1
COc1ccc(Cn2c(N)c(C#N)c3nc4ccccc4nc32)cc1	3.7	31.2*	-61.6	-9.1	-0.75	3.0
COc1ccccc1OCCC(=O)Nc1cccc(S(=O)(=O)N2CCCCC2)c1	nt	nt	nt	-4.3	-0.25	-0.4
CCCC(=O)OCCNc1cc(Sc2nccn2C)c2nonc2c1[N+](=O)[O-]	nt	nt	nt	3.8	0.04	6.2*
CCOC(=O)c1c(C)n(C)c2ccc(OCC(O)Cn3nc(C)cc3C)cc12 (stereo not given)	-0.5	58.4*	-16.2	-7.0	-0.31	-0.4
COc1ccc(Cl)cc1NC(=O)CSc1nnc(Cc2cccn2C)n1-c1ccc(F)cc1	nt	nt	nt	-3.2	-1.42	-0.8
COC(=O)c1ccc(NC(=O)c2sc3nc(-c4ccccc4)cn3c2C)cc1	-34.8	-5.9	46.9*	12.1	-1.42	-2.9
CC(C)c1ccc(-c2nc(N3CCCC3)nc3n[nH]c(N)c23)cc1	nt	nt	nt	2.9	-0.07	6.2*
CCCN(CCC)CC(=O)Nc1cccc2c1OCO2	-1.5	0.0	-0.6	-9.1	0.06	1.1
COc1ccc(OC)c(C(=O)CSc2nc3cccnc3n2C)c1	-3.1	31.9*	-14.8	7.6	-0.09	-3.2
O=C(CC1(O)C(=O)N(Cc2ccccc2)c2ccccc21)c1ccncc1 (stereo not given)	0.1	-3.1	4.0	-9.4	-0.83	0.6
Cc1c(Cl)cccc1NC(=O)CCC(=O)NNC(=O)c1ccco1	3.9	-4.3	10.5	1.9	1.07	-1.1

Source: PubChem
